# Experimental data: PubChem BioAssay AID2216 (Broad Institute, 2009)
# The whole screen tested about 300,000 compounds, of which about 3,300 (1.1%) were called active. Not shown: some 6% with an inconclusive outcome.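 How the source made its calls: active means more than half of the replicate wells show a fall in the fluorescence ratio signal beyond about 16% (limit read from the data, passing the limit was not always enough); inconclusive means exactly half of the replicate wells pass the set limit; inactive means fewer than half of replicates pass the limit.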 The full list was thinned out, with actives kept by preference.
# Tested on: Ran GTPase (GTP-bound) - importin-beta complex
# Assay: inhibitors of RanGTP-importin-beta interaction, primary screen, biochemical, FRET, CFP-Ran, YFP-importin-beta, homogeneous (AID 2216);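 further: 0% = DMSO wells and 100% = Ran loaded with GDP instead of GTP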
# Details: cell-free CFP-Ran/YFP-importin-beta FRET ratio; active compounds read high; concentration not given here
row,SMILES,inhibition
1,CCN1C(=O)[C@@H]2[C@@H](c3ccc(-c4ccccc4)cc3)N3CCCC[C@@]3(C(=O)OC)[C@@H]2C1=O,-2.21% (inactive)
2,COc1ccc(/C=C(\C#N)C(=O)ONC2=NCCCCC2)cc1,2.96% (inactive)
3,COc1ccc(Cc2nnc(SCC(=O)Nc3ccc(C)c(Cl)c3)[nH]c2=O)cc1,-0.239% (inactive)
4,CCOC(=O)C1(Cc2cccc(OC)c2)CCN(C(C)CC(C)(C)O)CC1 (centres undefined),2.47% (inactive)
5,Clc1cccc(Cl)c1OCCOCCNCc1ccccc1,0.589% (inactive)
6,Cc1cc(C)c(S(=O)(=O)n2cc(C(C)C(N)C(=O)O)c3ccccc32)c(C)c1 (centres undefined),-3.39% (inactive)
7,Cc1cc(Nc2ccccc2)n(CCC#N)n1,64.2% (active)
8,Cc1c(CC(=O)NCCCCCC(=O)O)c(=O)oc2cc3occ(-c4ccccc4)c3cc12,3.1% (inactive)
9,Cc1cc(C)c(OCC(=O)N/N=C/c2ccco2)c(C)c1,-4.28% (inactive)
10,Cc1ccc(/C=C(\C#N)C(=O)Nc2cccc3ncccc23)o1,24.4% (active)
11,CCN(CC)C(=O)CCC(=O)Nc1ccc(C(=O)OC)cc1,-3.39% (inactive)
12,OCCCNc1nc(-c2ccccc2)c2cc(Cl)ccc2n1,50.7% (active)
13,COC(=O)Cc1cc(=O)oc2c(C)c(O)ccc12,60.4% (active)
14,CCCCN1C(=O)/C(=C2/Sc3ccc(Cl)cc3N2CC)SC1=S,0.428% (inactive)
15,COC(=O)c1ccc(C(=O)OC)c(NC(=S)N2CCN(c3cc(Cl)ccc3C)CC2)c1,6.93% (inactive)
16,CCOC(=O)C1=C(O)/C(=C/c2ccc(OCC(=O)Nc3ccc(C)cc3)cc2)N=C1C,70.2% (active)
17,CSCCC(NC(=O)COc1ccccc1)C(=O)OCCOc1ccc(F)cc1 (centres undefined),6.76% (inactive)
18,Cc1cc(S(=O)(=O)c2cc3ccc(O)c(C)c3oc2=O)ccc1F,132% (active)
19,COc1cc2c(cc1O)[C@H](Cc1ccc(Oc3cc(C[C@@H]4NCCc5cc(OC)c(O)cc54)ccc3O)cc1)NCC2,-9.25% (inactive)
20,CCC1=C(C(=O)OC)C(c2cc(OC)ccc2OC)C(C#N)=C(N)O1 (centres undefined),-4.33% (inactive)
21,Cc1cc(/C=C2/SC(=O)N(CC(=O)N3CCCC3)C2=O)c(C)n1C,-0.395% (inactive)
22,O=C(/C=C/c1ccc([N+](=O)[O-])o1)NNC(=O)c1ccc(F)cc1,-0.948% (inactive)
23,Cc1ccc(C(=O)CN2C(=O)NC3(CCc4ccccc43)C2=O)c(C)c1 (centres undefined),-0.128% (inactive)

row,SMILES,inhibition
1,NC(=O)CCN1CCN(S(=O)(=O)/C=C/c2ccccc2)CC1,3.03% (inactive)
2,Cc1ccc(-c2cc(=O)[nH]c(NCc3ccccc3)n2)cc1,4.99% (inactive)
3,CCCC[C@@H]1CN=C(N)N1CCCC,5.62% (inactive)
4,COCCCn1c(SCC(=O)Nc2oc(C)c3c(C)n[nH]c(=O)c23)nc2sc3c(c2c1=O)CCC3,-0.217% (inactive)
5,O=C(COC(=O)c1cnccn1)Nc1ccc(Cl)cc1C(F)(F)F,1.07% (inactive)
6,COc1ccc2c(c1)CCNC2Cc1ccc(OC)c(O)c1 (centres undefined),96.2% (active)
7,Fc1ccc(CNc2nc3ccccc3n3nnnc23)cc1,28.7% (active)
8,CCOC(=O)C1=C(O)/C(=C/c2cc(C)n(-c3ccccc3)c2C)N=C1C,3.69% (inactive)
9,CCN(CCO)C(=S)Nc1cc(C(=O)OC)ccc1C(=O)OC,16.3% (active)
10,COc1ccc(Cl)cc1NC(=O)CN(C)C(=O)c1cc(-c2cccs2)nn1-c1ccccc1,0.469% (inactive)
11,O=C(NCC1CCCO1)c1cc2c([nH]c3ccccc32)c(-c2ccc(F)cc2)n1 (centres undefined),-5.32% (inactive)
12,O=C(Cc1ccc(S(=O)(=O)N2CCOCC2)s1)NCCOc1ccccc1F,0.747% (inactive)
13,Cn1c(=O)c(Sc2ccc(Cl)cc2)c(O)c2ccccc21,-0.611% (inactive)
14,Brc1cnc2ccccc2c1N1CCCCC1,-1.98% (inactive)
15,Cc1nc2ccccc2c2oc(C(=O)NCCCN3CCC(C)CC3)cc12,34.1% (active)
16,N#Cc1c(C(F)(F)F)cc(-c2ccccc2)nc1SCC(=O)N1CCOCC1,3.19% (inactive)
17,Cc1nc(-c2ccc(F)cc2)c(CC(=O)Nc2cc(S(=O)(=O)N3CCCCC3)ccc2C)s1,1.23% (inactive)
18,CCC(CC)c1nnc(NC(=O)C2=COCCO2)s1,-0.607% (inactive)
19,CCc1nnc(NS(=O)(=O)c2ccc(NC(=O)c3cccc(OC(F)(F)C(F)F)c3)cc2)s1,-0.123% (inactive)
20,CCCC(=O)Nc1ccc(C(=O)N/N=C/c2ccc[nH]2)cc1,2.49% (inactive)
21,C=CCSc1nnc2c(n1)-c1cccc3cccc-2c13,6.48% (inactive)
22,CCCc1cc(=O)oc2c(C)c(OCC(=O)N3CCC(C(=O)O)CC3)ccc12,0.461% (inactive)
23,NC(N)=Nc1nc(-c2ccccc2)c2cc(Cl)ccc2n1,4.42% (inactive)

row,SMILES,inhibition
1,CC(OC(=O)CNC(=O)c1ccco1)C(=O)Nc1ccc(Cl)cn1 (centres undefined),0.318% (inactive)
2,CC(=O)NCC(=O)N1CCC(n2nccc2NC(=O)CCCc2ccccc2)CC1,-2.9% (inactive)
3,N#Cc1c(N)sc2c1CCN(C(=O)OCc1ccccc1)C2,8.85% (inactive)
4,COc1ccc(Nc2ncnc3sc(C)cc23)cc1,-4.52% (inactive)
5,CCCCNC(=O)CCNC(=O)c1ccc(C(C)(C)C)cc1,3.77% (inactive)
6,O=C1c2ccccc2S(=O)(=O)N1CC(O)Cn1c2ccccc2c2ccccc21 (centres undefined),3.48% (inactive)
7,Fc1ccc(NC(=S)N2CCc3[nH]c4ccccc4c3C2)cc1,9.84% (inactive)
8,COCCNc1nc2nonc2nc1N1CCCC1c1nccs1 (centres undefined),24.9% (active)
9,Cc1cc(=O)oc2cc(NC(=O)C(C)Oc3ccccc3)ccc12 (centres undefined),3.05% (inactive)
10,COC(=O)c1cc(OC)c(OC)cc1NC(=O)CSc1ccc(C)cc1,-0.733% (inactive)
11,COc1ccc(-n2nnnc2CNC(=O)c2ccc3ccccc3c2)cc1,3.81% (inactive)
12,CC(=O)c1ccc(-c2ccc(Cn3c(C)nc4cc(N)c(C)nc43)cc2)cc1,27.1% (active)
13,CCN1CCN(C2CCCCC2NS(=O)(=O)c2ccc(Cl)cc2)CC1 (centres undefined),1.58% (inactive)
14,CCOC(=O)c1cccc(NC(=O)c2ccc(F)cc2F)c1,-2.82% (inactive)
15,COC(=O)Cc1cc(=O)n(-c2nc3ccccc3s2)[nH]1,18.9% (active)
16,CCc1ccc(C(=O)COC(=O)c2ccco2)cc1,-1.46% (inactive)
17,Cc1ccc(NC(=O)COc2coc(CN3CCc4ccccc4C3)cc2=O)cc1Cl,1.39% (inactive)
18,O=C(NCCSc1ncc(-c2ccccc2)[nH]1)c1ccco1,3.47% (inactive)
19,COc1ccc(C(=O)NCC(c2ccco2)N2CCc3ccccc32)cc1OC (centres undefined),-0.364% (inactive)
20,CC(=O)Nc1cc2ccc(OC(C)=O)cc2oc1=O,33.6% (active)
21,COc1ccc(CNC(=O)COC(=O)CCS(=O)(=O)c2ccc(C)cc2)cc1OC,2.29% (inactive)
22,Cc1ccc(CCNC(=O)c2ccc3nc4ccccc4c(=O)n3c2)cc1,8.55% (inactive)
23,Cc1cc(C)c2c3c(sc2n1)C(c1ccccc1)C(C#N)=C(N)O3 (centres undefined),14.9% (inactive)

row,SMILES,inhibition
1,CCOC(=O)C1=C(N)N(c2ccc(C)cc2)C2=C(C(=O)CCC2)C1c1cccs1 (centres undefined),1.06% (inactive)
2,CCOc1ccc(C2C3=C(CCCC3=O)N(CC(=O)O)C3=C2C(=O)CCC3)cc1,63.4% (active)
3,CC(C)N(Cc1ccccc1)C(=O)COC(=O)c1ccccc1SCC(=O)N1CCCC1,-1.94% (inactive)
4,Cc1cc(C(=O)OC(C)C(=O)NC2CCCCC2C)c(C)o1 (centres undefined),-3.61% (inactive)
5,CC(C)(C)Oc1ccccc1Nc1nc(NCCO)nc(N2CCCC2)n1,-2.11% (inactive)
6,Cc1ccc(NC(=S)NCCN2CCOCC2)cc1,18% (active)
7,Cc1onc(C(=O)Nc2ccc3c(c2)OCO3)c1[N+](=O)[O-],0.97% (inactive)
8,CC1CC(C)CN(S(=O)(=O)c2cccc3nonc23)C1 (centres undefined),2.14% (inactive)
9,O=C(NCCC1CCCCN1S(=O)(=O)c1ccccc1)C(=O)NCC1CCCO1 (centres undefined),1.16% (inactive)
10,N=c1oc2ccccc2cc1C(=O)NCc1ccccc1,2.48% (inactive)
11,CC(=O)c1c(C)[nH]c(C(=O)COC(=O)CCOc2ccc(C)cc2)c1C,6.12% (inactive)
12,CCC1Nc2ncnc(N3CCN(c4ccccc4)CC3)c2N(Cc2ccc(Cl)cc2)C1=O (centres undefined),3.14% (inactive)
13,Cc1ccc(NC(=O)CN2CCc3ccccc3C2)cc1C,6.66% (inactive)
14,CCCCOc1ccc(CSC(=N)N)cc1[N+](=O)[O-],-0.296% (inactive)
15,COC(=O)c1ccc2c(C(C)(C)O)c(C(C)(C)O)[nH]c2c1,35.4% (active)
16,CCOC(=O)c1cc2cc3ccccc3cc2oc1=O,3.3% (inactive)
17,COc1ccc(Cl)cc1NC(=O)CN(C)C(=O)c1cc2ccccc2cc1OC,1.71% (inactive)
18,COc1ccc(NC(=O)C2COc3ccccc3O2)cc1 (centres undefined),3.21% (inactive)
19,COc1cc(SC)ccc1C(=O)Nc1nc(C)cs1,18.1% (active)
20,Cc1c(C)n2c(SCC(=O)NC3CCCC3)nnc2[nH]c1=O,1.36% (inactive)
